We go through 22 sequences from the supplement of paper PMC6555819.

The test system of this experiment is PXR:RXRa (NR concentration 270 nM, RXRa partner concentration 90 nM). Description: PBM binding z-score (relative to random genomic background probes); higher = stronger binding; sequences stand for … in GC…GCGATTGACAGCGTAGAATGAAGG
Put shortly: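 Scanned fluorescence from custom Agilent 4×180K protein-binding microarrays was regression-normalized. Binding z-scores use random background probes as reference. Ligand-free nuclear receptor dimers were incubated on the arrays for 1 h and detected with antibodies against each partner (one per run).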
In turn, CTACCAAAGTGAACAAGGTCGTTGATTACTATTC registered a PBM binding z-score of 1.76.
For GCTAGTTGCTCAGTAAAAGGTCACACACCGGTCG the value was 4.84.
TCTCGGGGGACACGAAAGGTCAGAGCTCGACATC had a PBM binding z-score of 5.07.
In turn, AGTCAAAGTTCATCTAGGTAACGTAAGATATGCT came in with a PBM binding z-score of 5.
For ATATGTAGGTCACATCCGGGTCATTCAGGCTATG the value was 5.25; for AGAATGAGGTTAAGAGCAGGGAAACAGAATACAT, 1.09.
On to GCTTACGGGTCAAAGGTTATAGCCTGAATAGAAT, for which the PBM binding z-score amounted to 6.26.
As to CAAGCTAGGTCACGAAAGGTCAAAGTCGAATGAC, the PBM binding z-score is 7.36.
TAGCCTATGTCATGGGCCAGTATACCACGCGAAC came in with a PBM binding z-score of -0.487.
For CGTCCAAGGTCAGCAGGTCAGTGACAGCGACGTG the value was 3.79; for TCATATAGGTAAAGGTGAAAGTGGAACGATATGA, 1.17.
For ATCTCAAGGTAACCAAGTTCAGTGAATGCCGAAC the value was 2.82; for CCTTACGGGTCAAGGTGATAGCACGGGTGGTACG, 2.89.
Regarding ACAGACAGGTGAGTGAAGGTATCTCAGCTGGACG, the PBM binding z-score is -0.609.
In turn, CAAACTAGGTCAAAGGTCCAAGTCGAGCCAACCA returned a PBM binding z-score of 3.24.
For the sequence ATATGTAGGTTAAGGGTCAGTCAGGTTGGTTCGC, the PBM binding z-score was 4.14.
For TCTGCTAGGTCAGTTGTTCAGCTAACGAGCTGCC the value was 0.0123; for AGTCAAAGTTCAGGAGGAGGTAACGTAAAGCACG, 3.09; for CCTTGCAGGCCAATCTGGGTCACTCAAGGCTTGA, 1.02.
For the sequence AGAACGAAGGCAATGAGTTGATAGCACGGGTGGC, the PBM binding z-score is -0.512.
For AGTCAAAGTTCACTAGGTAACGTGAGATTCAGCT the value was 3.61.
In turn, GTACCAAGGTGAATTGGTCGTTGATGAGTAGGCG had a PBM binding z-score of -0.436.
